Results on one compound are retold here after ChEMBL document CHEMBL1961873, “Compounds: GSK PKIS; Assays: Nanosyn kinase panel” (2012).

Assay [1] addresses T1, Inhibitor of nuclear factor kappa-B kinase subunit epsilon (Homo sapiens) (UniProt Q14164).
T1 sequence (whole entry): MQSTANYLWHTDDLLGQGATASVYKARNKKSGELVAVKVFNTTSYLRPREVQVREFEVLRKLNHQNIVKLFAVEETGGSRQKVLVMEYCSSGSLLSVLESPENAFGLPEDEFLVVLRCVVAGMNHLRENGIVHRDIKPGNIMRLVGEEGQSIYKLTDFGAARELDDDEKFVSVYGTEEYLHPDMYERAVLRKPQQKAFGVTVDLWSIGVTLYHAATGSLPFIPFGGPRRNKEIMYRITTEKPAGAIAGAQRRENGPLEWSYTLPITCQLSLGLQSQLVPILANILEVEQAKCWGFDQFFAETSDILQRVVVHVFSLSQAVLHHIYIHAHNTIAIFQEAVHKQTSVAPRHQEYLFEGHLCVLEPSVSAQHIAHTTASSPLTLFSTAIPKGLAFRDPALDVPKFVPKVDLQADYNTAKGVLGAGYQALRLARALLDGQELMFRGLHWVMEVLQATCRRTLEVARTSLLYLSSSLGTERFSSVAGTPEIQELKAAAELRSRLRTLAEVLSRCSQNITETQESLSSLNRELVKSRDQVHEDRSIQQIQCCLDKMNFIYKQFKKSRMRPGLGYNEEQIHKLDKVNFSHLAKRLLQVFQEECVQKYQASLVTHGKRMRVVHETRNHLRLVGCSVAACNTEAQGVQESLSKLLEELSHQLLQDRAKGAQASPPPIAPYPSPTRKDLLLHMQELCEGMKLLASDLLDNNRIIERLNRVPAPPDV
The settings on record: at 1 µM.

Assay [2] has as its target T2, Serine/threonine-protein kinase Nek1 (Homo sapiens) (UniProt Q96PY6).
T2 sequence (whole entry): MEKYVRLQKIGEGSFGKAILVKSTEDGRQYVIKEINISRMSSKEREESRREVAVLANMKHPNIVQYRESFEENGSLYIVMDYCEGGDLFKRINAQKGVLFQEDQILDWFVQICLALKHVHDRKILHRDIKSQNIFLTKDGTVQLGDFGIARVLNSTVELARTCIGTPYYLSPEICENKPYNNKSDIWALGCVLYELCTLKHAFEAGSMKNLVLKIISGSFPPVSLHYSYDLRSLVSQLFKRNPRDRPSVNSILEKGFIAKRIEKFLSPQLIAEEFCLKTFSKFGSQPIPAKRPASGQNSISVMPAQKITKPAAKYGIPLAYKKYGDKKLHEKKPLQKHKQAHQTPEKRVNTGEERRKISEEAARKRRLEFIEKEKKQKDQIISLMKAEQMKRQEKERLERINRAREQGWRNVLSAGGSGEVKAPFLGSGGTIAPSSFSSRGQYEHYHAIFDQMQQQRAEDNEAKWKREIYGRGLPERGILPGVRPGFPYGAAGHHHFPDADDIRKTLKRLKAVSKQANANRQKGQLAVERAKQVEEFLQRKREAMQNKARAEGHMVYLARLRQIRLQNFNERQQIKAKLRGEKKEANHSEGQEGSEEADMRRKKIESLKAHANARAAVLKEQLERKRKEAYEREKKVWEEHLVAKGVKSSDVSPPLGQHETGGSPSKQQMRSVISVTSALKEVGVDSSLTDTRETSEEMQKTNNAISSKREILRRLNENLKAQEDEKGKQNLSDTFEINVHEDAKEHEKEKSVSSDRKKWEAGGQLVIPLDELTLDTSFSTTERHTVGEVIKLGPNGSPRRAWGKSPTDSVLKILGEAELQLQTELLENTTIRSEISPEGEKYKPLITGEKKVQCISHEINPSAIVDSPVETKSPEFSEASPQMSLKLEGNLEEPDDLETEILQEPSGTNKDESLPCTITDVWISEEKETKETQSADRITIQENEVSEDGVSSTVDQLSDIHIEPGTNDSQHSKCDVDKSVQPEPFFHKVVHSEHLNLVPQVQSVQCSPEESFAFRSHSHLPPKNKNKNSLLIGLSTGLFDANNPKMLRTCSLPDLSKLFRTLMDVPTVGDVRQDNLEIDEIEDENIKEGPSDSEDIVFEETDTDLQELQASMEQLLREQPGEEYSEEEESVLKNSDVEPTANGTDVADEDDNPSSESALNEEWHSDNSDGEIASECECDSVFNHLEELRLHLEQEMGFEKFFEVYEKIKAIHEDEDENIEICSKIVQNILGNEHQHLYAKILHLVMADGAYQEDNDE
The settings on record: at 0.1 µM.

In assay [3] the target is T2, Serine/threonine-protein kinase Nek1 (Homo sapiens). The note with it: at 1 µM.
The target of assay [4] is T3, Serine/threonine-protein kinase Nek2 (Homo sapiens) (UniProt P51955).
T3 sequence (whole entry): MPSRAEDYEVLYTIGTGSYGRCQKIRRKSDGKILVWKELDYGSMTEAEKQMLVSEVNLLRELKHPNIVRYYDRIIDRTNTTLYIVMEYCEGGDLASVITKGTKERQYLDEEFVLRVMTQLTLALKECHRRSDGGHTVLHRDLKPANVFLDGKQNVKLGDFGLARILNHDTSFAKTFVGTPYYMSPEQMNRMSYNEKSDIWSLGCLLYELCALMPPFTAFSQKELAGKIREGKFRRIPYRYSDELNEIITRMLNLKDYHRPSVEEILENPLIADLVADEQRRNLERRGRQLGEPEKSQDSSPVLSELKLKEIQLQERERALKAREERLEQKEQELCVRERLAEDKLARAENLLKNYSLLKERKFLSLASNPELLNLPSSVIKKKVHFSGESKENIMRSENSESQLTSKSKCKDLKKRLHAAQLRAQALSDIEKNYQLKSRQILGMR
The note with it: at 0.1 µM.

Assay [5] has as its target T3, Serine/threonine-protein kinase Nek2 (Homo sapiens). The settings on record: at 1 µM.
The target in assay [6] is Serine/threonine-protein kinase Nek6 (Homo sapiens) (UniProt Q9HC98). The settings on record: at 0.1 µM.
For assay [7] the target is unchanged. The settings on record: at 1 µM.
Assay [8] concerns the target Serine/threonine-protein kinase Nek7 (Homo sapiens) (UniProt Q8TDX7). The settings on record: at 0.1 µM.
Assay [9] shares this target. The note with it: at 1 µM.
The target in assay [10] is T4, Serine/threonine-protein kinase Nek9 (Homo sapiens) (UniProt Q8TD19).
T4 sequence (whole entry): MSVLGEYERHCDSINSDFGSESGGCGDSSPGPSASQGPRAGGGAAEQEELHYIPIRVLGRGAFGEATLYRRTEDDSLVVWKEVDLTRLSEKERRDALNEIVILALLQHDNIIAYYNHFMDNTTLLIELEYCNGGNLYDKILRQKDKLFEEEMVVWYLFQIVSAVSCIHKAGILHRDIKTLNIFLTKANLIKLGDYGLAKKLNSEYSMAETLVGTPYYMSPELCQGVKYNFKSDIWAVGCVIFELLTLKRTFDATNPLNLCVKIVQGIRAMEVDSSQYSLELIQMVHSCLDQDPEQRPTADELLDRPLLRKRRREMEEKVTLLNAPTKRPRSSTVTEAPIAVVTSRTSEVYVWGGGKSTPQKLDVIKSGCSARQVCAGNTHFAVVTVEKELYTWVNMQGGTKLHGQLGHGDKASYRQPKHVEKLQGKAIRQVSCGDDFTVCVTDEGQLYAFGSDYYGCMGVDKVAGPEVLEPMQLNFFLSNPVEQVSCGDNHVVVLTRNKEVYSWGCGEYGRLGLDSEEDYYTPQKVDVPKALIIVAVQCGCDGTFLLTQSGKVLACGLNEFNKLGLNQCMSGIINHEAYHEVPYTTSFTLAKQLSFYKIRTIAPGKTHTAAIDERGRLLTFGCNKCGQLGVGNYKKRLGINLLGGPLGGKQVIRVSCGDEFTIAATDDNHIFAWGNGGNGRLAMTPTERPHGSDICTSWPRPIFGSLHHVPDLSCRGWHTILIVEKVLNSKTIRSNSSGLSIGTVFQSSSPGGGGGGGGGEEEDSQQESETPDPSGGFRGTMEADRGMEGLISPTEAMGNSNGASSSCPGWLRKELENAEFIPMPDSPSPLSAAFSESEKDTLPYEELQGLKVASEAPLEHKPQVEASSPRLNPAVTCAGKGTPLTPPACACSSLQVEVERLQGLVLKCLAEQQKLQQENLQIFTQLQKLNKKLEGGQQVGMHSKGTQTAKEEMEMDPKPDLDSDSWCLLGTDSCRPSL
The settings on record: at 0.1 µM.

Assay [11] addresses T4, Serine/threonine-protein kinase Nek9 (Homo sapiens). The settings on record: at 1 µM.
In assay [12] the target is Serine/threonine-protein kinase PLK1 (Homo sapiens) (UniProt P53350). The note with it: at 0.1 µM.
Assay [13] shares this target. The note with it: at 1 µM.
Assay [14] concerns the target T5, Dual specificity protein kinase TTK (Homo sapiens) (UniProt P33981).
T5 sequence (whole entry): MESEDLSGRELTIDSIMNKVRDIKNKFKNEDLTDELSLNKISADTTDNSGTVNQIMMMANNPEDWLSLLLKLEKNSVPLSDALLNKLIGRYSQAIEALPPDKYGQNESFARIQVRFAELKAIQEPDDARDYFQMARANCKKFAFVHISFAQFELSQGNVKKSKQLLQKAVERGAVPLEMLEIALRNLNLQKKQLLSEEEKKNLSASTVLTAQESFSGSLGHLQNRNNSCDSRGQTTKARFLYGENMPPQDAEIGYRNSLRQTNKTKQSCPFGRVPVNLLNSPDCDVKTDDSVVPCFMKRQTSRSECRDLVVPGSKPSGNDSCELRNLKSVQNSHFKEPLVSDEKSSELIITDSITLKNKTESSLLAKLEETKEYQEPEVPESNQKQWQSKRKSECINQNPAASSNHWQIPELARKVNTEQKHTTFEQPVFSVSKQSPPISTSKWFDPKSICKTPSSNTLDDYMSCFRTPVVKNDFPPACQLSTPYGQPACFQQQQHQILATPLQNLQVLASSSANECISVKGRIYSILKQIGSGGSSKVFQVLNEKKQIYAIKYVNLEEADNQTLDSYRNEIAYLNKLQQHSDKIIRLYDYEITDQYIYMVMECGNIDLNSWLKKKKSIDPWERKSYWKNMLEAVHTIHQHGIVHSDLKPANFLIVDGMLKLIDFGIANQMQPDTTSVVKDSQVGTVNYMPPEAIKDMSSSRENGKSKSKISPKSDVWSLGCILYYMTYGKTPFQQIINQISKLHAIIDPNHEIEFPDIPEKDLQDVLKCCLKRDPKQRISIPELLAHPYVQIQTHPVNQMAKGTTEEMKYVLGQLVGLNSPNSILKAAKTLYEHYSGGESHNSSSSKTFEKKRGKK
The settings on record: at 0.1 µM.

The subject of assay [15] is T6, Receptor-type tyrosine-protein kinase FLT3 (Homo sapiens), P36888 [D835Y].
T6 sequence (whole entry): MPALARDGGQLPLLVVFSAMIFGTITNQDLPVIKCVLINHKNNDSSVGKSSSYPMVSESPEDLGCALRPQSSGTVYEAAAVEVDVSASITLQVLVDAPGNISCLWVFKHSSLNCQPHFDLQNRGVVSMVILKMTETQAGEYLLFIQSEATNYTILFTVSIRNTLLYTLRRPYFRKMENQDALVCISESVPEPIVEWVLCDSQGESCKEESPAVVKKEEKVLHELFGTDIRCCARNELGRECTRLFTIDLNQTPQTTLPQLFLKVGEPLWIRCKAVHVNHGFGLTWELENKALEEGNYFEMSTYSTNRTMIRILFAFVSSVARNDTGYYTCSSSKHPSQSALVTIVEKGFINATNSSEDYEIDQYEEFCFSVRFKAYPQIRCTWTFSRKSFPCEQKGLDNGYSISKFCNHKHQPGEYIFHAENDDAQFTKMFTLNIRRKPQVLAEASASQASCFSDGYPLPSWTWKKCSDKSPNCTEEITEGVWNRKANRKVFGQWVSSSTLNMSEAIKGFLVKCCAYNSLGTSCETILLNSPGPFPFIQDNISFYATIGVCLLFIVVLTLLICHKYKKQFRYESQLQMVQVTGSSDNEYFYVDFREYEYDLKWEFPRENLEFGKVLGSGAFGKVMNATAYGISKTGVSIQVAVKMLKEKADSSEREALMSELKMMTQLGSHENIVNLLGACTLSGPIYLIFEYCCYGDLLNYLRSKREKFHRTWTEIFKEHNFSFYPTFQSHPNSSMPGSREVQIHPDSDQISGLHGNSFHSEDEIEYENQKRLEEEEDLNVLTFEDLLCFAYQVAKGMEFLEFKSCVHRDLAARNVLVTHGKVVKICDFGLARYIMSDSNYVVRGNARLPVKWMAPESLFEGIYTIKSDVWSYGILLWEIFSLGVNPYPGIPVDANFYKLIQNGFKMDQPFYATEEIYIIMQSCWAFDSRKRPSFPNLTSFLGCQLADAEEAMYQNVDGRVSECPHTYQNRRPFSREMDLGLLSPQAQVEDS
The note with it: at 1 µM.

Assay [16] addresses Vascular endothelial growth factor receptor 3 (Homo sapiens) (UniProt P35916). The note with it: at 0.1 µM.
Assay [17] shares this target. The settings on record: at 1 µM.
In assay [18] the target is Macrophage colony-stimulating factor 1 receptor (Homo sapiens) (UniProt P07333). The note with it: at 0.1 µM.
Assay [19] shares this target. The settings on record: at 1 µM.
The target in assay [20] is Tyrosine-protein kinase Fyn (Homo sapiens) (UniProt P06241). The note with it: at 0.1 µM.

One may read the inhibition as the relative decrease from the control value, in per cent.

Serine/threonine-protein kinase PLK1 (Homo sapiens), sequence (P53350 whole entry): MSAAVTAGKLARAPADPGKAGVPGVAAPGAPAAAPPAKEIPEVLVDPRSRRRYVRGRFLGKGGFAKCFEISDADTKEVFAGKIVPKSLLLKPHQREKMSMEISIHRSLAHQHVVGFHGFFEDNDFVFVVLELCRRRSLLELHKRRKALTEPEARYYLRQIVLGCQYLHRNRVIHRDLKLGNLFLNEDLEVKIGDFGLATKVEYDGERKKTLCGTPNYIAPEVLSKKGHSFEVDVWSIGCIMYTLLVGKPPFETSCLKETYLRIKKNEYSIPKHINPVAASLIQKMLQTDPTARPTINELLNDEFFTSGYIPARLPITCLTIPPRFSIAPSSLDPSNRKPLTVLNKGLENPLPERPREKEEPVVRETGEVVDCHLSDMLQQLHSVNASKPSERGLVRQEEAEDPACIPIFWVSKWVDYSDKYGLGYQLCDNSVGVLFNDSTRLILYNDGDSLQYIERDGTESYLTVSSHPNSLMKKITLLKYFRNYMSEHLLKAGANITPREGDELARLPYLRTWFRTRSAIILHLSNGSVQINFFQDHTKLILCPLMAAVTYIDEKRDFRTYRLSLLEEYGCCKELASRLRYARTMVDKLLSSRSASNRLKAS
Macrophage colony-stimulating factor 1 receptor (Homo sapiens), sequence (P07333 whole entry): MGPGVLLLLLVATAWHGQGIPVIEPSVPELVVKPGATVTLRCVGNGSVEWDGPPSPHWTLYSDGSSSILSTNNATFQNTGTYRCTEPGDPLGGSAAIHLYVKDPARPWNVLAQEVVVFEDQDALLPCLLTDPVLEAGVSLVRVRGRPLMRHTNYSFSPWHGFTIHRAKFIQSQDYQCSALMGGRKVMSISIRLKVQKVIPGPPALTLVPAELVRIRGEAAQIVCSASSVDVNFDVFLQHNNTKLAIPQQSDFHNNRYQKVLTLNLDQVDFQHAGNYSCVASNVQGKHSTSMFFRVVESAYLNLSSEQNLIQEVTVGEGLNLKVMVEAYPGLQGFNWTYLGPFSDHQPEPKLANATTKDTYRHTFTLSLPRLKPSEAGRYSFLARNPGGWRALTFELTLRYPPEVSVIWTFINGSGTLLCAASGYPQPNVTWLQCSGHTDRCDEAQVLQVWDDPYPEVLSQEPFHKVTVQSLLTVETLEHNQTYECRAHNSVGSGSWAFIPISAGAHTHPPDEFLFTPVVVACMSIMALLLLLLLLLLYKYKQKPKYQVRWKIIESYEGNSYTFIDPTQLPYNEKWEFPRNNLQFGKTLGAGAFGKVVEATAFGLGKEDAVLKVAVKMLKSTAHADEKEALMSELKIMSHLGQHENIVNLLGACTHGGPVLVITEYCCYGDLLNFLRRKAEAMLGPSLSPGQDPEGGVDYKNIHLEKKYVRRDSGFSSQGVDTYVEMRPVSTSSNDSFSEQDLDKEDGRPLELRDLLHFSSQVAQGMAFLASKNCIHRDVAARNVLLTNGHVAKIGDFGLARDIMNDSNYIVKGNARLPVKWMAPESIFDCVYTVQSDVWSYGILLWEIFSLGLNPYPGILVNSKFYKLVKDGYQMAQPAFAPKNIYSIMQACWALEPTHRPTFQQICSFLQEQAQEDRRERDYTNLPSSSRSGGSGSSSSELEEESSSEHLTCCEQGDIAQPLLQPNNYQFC
Vascular endothelial growth factor receptor 3 (Homo sapiens), sequence (P35916 whole entry): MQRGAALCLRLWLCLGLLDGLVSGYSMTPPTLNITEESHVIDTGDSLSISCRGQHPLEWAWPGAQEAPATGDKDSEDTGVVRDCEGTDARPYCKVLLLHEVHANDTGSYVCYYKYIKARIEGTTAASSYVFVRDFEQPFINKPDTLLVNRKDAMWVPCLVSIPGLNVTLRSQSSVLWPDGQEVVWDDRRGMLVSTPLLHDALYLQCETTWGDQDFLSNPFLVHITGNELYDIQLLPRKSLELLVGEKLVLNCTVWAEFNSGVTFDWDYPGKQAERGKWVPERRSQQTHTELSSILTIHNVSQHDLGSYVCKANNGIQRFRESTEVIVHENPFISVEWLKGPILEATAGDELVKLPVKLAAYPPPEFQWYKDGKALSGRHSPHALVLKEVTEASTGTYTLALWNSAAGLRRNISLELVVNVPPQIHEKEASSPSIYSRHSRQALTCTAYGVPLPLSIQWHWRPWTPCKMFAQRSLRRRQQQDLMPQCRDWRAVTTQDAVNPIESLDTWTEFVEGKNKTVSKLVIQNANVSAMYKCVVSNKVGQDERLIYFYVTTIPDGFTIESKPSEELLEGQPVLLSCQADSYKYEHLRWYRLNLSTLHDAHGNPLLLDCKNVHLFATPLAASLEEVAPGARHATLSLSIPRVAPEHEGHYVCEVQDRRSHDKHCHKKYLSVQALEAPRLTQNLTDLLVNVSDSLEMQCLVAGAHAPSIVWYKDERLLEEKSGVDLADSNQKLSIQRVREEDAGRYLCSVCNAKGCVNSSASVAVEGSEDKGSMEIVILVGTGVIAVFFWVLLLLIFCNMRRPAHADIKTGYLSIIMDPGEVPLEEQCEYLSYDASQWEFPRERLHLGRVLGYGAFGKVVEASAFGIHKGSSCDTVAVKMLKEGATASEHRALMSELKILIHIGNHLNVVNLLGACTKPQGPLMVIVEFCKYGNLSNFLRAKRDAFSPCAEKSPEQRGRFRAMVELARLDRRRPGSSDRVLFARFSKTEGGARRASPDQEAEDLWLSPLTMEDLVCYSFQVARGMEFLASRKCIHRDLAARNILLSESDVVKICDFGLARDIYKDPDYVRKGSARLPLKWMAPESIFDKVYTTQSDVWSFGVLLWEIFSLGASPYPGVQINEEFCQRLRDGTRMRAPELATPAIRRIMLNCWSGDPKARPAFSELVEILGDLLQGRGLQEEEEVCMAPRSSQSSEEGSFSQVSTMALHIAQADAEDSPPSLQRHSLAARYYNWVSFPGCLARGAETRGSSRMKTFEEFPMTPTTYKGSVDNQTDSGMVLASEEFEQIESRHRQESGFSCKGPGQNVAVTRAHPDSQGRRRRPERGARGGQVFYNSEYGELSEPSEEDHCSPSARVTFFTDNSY
Serine/threonine-protein kinase Nek6 (Homo sapiens), sequence (Q9HC98 whole entry): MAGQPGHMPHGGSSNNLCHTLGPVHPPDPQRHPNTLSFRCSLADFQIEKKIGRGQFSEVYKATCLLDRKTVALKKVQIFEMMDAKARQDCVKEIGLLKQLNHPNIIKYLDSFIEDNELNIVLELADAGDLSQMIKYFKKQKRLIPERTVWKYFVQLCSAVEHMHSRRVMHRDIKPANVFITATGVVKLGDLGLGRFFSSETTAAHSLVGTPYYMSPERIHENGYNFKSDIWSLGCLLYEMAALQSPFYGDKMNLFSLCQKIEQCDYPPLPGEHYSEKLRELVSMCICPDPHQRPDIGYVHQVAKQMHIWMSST
Serine/threonine-protein kinase Nek7 (Homo sapiens), sequence (Q8TDX7 whole entry, looked up): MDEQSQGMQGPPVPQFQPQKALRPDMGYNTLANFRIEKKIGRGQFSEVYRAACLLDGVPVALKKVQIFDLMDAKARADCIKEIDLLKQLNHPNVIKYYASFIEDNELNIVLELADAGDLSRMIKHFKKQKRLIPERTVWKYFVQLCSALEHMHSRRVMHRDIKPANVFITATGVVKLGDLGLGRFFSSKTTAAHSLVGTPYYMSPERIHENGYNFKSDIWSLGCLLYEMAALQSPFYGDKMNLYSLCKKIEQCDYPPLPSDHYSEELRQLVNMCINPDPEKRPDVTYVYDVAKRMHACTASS
Tyrosine-protein kinase Fyn (Homo sapiens), sequence (P06241 2-537 limits assumed): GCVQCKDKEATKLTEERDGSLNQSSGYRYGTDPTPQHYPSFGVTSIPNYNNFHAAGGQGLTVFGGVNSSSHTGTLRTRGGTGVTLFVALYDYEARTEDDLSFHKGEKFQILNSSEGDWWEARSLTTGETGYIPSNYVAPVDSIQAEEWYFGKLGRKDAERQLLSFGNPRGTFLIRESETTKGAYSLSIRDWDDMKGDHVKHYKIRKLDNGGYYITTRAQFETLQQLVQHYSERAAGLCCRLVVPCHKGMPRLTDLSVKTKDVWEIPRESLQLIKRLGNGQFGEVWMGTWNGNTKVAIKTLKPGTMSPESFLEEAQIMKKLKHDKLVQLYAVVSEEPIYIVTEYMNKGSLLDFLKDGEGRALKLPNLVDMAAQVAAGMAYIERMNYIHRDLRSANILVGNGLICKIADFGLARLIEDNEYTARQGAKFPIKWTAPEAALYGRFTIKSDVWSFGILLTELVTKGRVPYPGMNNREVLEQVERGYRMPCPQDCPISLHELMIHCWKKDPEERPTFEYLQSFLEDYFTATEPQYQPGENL

Take `Fc1ccc(-c2ncn(C3CCNCC3)c2-c2ccnc(Oc3ccc(F)c(F)c3)n2)cc1`: the inhibition stood at 4.67% in [1]; 2.19% in [2]; 0.52% in assay [3]; 5.55% in [4]; 4.23% in assay [5]; 0.84% in assay [6]. Besides, the inhibition in assay [7] was 2.1%; in assay [8], 3.19%; in [9], 6.72%; in assay [10], 6.39%; in [11], 6.01%; in assay [12] it was 3.45%. The inhibition in assay [13] is 2.6%; in assay [14], 10.3%; in [15] it was -6.12%; in assay [16], -4.95%; in [17], -7.54%; in assay [18], 1.11%. Besides, the inhibition in [19] is 7.56%; in [20] it was -4.18%.
